Compound activity (PubChem BioAssay)
Hits are enriched below; roughly 1.1% of the tested compounds scored in any of these assays.
RXFP1 antag – antagonists of human relaxin receptor RXFP1; Q9HBX9; HEK293-RXFP1, relaxin-stimulated cAMP HTRF, 30 min; hits give low values; 350,000 compounds, 0.59% hits; activity change, negative = inhibition, % at 57.5 µM; AID 1259400;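 active = activity change of -60% or lower, but not beyond a set lower limit; inconclusive = change between -60% and -40%, or beyond the set limit; inactive = change above -40%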; also: % is scaled to controls: 0 for no effect and ±100 for the full control effect
gsp antagonist – gsp mutant antagonism | gsp-mutant cells, cAMP HTRF, 30 min | Potency, µM (series often up to 76.9 µM), for the others: top-dose activity change, negative = inhibition, most hits filed as inhibitors | 340,000 compounds, 0.4% hits | AID 624288; calls by dose curve; cell line not stated here;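 also: intracellular cAMP measured with PDE inhibitor Ro 20-1724 present during compound exposure; potency is read from the fitted curve at half-maximal effect; % is scaled to controls: 0 for no effect and ±100 for the full control effect; nearly all actives have a fitted effect of over 65% in size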
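Measurement of cellular cAMP by homogeneous time-resolved fluorescence following a 30 min compound exposure at 37C. The PDE inhibitor […] was present throughout; the assay buffer was DPBS with 0.05% BSA and 0.005% Tween 20.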
gsp ag – activates gsp, the McCune-Albright syndrome mutation; 340,000 compounds, 0.13% hits; AID 624287; Potency, µM (doses to about 76.9 µM), for the others: top-dose activation (cAMP increase), actives largely listed as activators; gsp mutant cells, cAMP HTRF, 30 min; active = well fitted activation curve with a large enough effect; inconclusive = small, poorly fitted or top-dose-only effect, or another doubt; inactive = no such curve, though single readings can be large or run the other way; cell line not stated here;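 also: phosphodiesterase inhibitor Ro 20-1724 added with compounds to block cAMP breakdown; potency is read from the fitted curve at half-maximal effect; nearly all actives have a fitted effect of over 60% in size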
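Cells stably selected in G418 were plated at 2000/well, grown 16-24 hr, then given compounds in DMSO with the PDE inhibitor […] (300 uM solution added) for 30 min at 37C; cAMP was read by HTRF.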
TRPV1 PAM – potentiators of human vanilloid receptor 1 (TRPV1) | 320,000 compounds, 0.02% hits | potentiation, % at 8.33 µM | Q8NER1 | TRPV1-expressing cells, Fluo-8 calcium influx, capsaicin EC20 potentiation; in the data active = potentiation above about 80%; inconclusive = between about 30% and that limit; also: 0% is about no effect
Target sequence (Q8NER1 whole entry, looked up): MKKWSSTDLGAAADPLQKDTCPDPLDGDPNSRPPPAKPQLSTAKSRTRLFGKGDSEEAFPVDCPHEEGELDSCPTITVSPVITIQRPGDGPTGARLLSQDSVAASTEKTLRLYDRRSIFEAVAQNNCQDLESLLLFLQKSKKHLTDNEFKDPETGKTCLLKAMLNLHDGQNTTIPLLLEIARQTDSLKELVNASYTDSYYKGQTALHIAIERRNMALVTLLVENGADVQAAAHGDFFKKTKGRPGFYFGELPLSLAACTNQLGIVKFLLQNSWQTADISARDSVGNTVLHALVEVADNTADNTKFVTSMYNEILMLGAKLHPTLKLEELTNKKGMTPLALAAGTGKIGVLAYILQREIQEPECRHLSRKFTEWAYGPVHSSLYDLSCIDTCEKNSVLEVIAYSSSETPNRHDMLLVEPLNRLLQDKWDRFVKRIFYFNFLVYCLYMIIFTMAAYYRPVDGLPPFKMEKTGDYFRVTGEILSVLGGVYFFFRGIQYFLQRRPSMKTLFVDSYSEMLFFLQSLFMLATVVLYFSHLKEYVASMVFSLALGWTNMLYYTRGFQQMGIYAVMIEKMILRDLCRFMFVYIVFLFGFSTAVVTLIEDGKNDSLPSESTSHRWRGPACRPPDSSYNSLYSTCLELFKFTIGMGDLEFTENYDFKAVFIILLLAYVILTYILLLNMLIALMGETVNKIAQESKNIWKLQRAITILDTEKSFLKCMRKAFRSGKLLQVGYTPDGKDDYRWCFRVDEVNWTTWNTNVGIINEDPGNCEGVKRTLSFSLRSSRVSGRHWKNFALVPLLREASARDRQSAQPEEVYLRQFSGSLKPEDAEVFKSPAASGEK
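Cells expressing TRPV1 were dye-loaded with Fluo-8 and read kinetically: 10 s baseline, 3 min after compound (agonist portion), then 2 min after EC20 capsaicin (allosteric enhancer portion). Calcium-bound dye fluorescence at 480/520 nm.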
RXFP1 agonist – activates the human relaxin receptor RXFP1; 370,000 compounds, 0.3% hits; Q9HBX9; HEK293T-RXFP1 cAMP TR-FRET, 30 min; response scale: percent of porcine relaxin response, buffer zero; Potency, µM (doses to about 57.5 µM), inactives show at the top dose activation, most hits filed as activators; active = well fitted activation curve with a large enough effect; inconclusive = small, poorly fitted or top-dose-only effect; also: potency is read from the fitted curve at half-maximal effect; % is scaled to controls: 0 for no effect and ±100 for the full control effect; nearly all actives have a fitted effect of over 60% in size
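HEK293 cells stably expressing RXFP1, treated 30 min at 37C with compounds plus PDE4 inhibitor Ro 20174; cAMP measured by HTRF TR-FRET. Normalized to buffer and 29 nM porcine relaxin; EC50 by Hill fit.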
TRPV1 agonist – activates the human vanilloid receptor TRPV1; TRPV1-expressing cells, Fluo-8 calcium influx, agonist mode; activation, % at 8.33 µM; 320,000 compounds, 0.19% hits; AID 540275; in the data active = activation above about 80%; inconclusive = between about 30% and that limit; also: 0% is about no effect
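Fluo-8 calcium influx in TRPV1-expressing cells, kinetic read (ex 480/em 520 nm). Compound added and read 3 min for agonist activity, followed by capsaicin at EC20 final and 2 min further read for enhancement.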
Active calls of the source: *; u = inconclusive; x = not tested or not shown; ! = a repeat was not active; [ ] = dose if it differs, or a comment.

SMILES	RXFP1 antag	gsp antagonist	gsp ag	TRPV1 PAM	RXFP1 agonist	TRPV1 agonist
O=C(Nc1ccc(Cl)cc1)c1cncs1	3.0	50.1µM*	6.5%[15.4 µM]	-13.5	-0.3%	20.7
COc1cc(Cl)c(C)cc1NC(=O)Cc1ccc(OC)c(OC)c1	-24.1	-7.3%	-8.2%[15.4 µM]	-24.3	0.3%	89.2*
O=C(Nc1ccccc1)C1CCN(S(=O)(=O)c2cccs2)CC1	-2.3	8.0%	42.1%	-17.7	1.5%	u
Cn1c(=O)c2ncn(CC(=O)Nc3ccc4c5c(cccc35)CC4)c2n(C)c1=O	-5.3	-2.5%	31.6µM*	18.7	9.2%	3.1
Cc1ccc2c(c1)nnn2C1CCN(C(=O)NCc2ccccc2)CC1	u	-2.7%	8.7%[15.4 µM]	-13.3	-1.6%	88.7*
CC(=O)c1cccc(NC(=O)c2ccc(OC3CSC3)cc2)c1	-17.0	1.1%	27.6%	-5.8	14.9%	112.7*
COc1ccc(CCNc2ncnc3sc(C)cc23)cc1OC	-18.2	35.5µM*	-20.7%	-4.7	-0.2%	u
C#Cc1ccc([C@H]2C=C(C(=O)NC3CC3)O[C@@H](OCC)[C@@H]2CCCO)cc1	x	-7.3%	u	9.0	-0.7%	3.2
O=C(c1cccc(N2C(=O)C3C4C=CC(C4)C3C2=O)c1)N1CCN(c2ccc(F)cc2)CC1 (stereo not given)	-3.0	0.1%	-33.8%	25.6	-2.3%	0.5
CC(=O)OCC1=C(C(=O)O)N2C(=O)[C@@H](NC(=O)CSc3ccncc3)[C@H]2SC1	-91.6*!	9.9%	-7.1%[15.4 µM]	11.7	2.0%	-2.9
COCc1ccc(C(=O)N2CCCCC2C(=O)Nc2ccc(-n3nc(C)cc3C)cc2)o1 (stereo not given)	0.8	-8.1%	20.5%[15.4 µM]	4.4	-2.5%	-3.6
Cc1ccc(-c2nc(N)sc2-c2ccccc2)cc1C	-83.8*	-7.6%	1.9%	-8.3	1.9%	19.1
COc1ccc(C(=O)O)cc1NC(=S)NC(=O)C(c1ccccc1)c1ccccc1	-116.2*	5.8%	-27.5%	10.7	3.3%	-3.9
Cc1c(OCC(=O)NCC(O)c2ccccc2)ccc2c(-c3ccccc3)cc(=O)oc12 (stereo not given)	x	28.2µM*	x	6.8	0.0%	-6.5
CCN(c1ccccc1)c1nnc(NC(=O)Nc2ccc(C)cc2)s1	-2.0	x	x	x	6.3%	x
Cc1ccc(-n2[nH]c(C)c(/C=N/Nc3ccc([N+](=O)[O-])cc3[N+](=O)[O-])c2=O)cc1	-73.9*	31.6µM*	u	19.8	-1.0%	-3.9
CCCN1C(=O)C2(c3ccccc31)c1c(oc3cc(C)c(C)cc3c1=O)C(=O)N2CCCOC (stereo not given)	x	x	x	x	-0.6%	x
Cc1ccc(C)c(S(=O)(=O)C(C#N)c2nc3ccccc3nc2N2CCOCC2)c1 (stereo not given)	-7.6	25.1µM*	21.9%	7.2	3.3%	-3.7
CCOC(=O)c1cnc2ccc(C)cc2c1Nc1ccc(N(CC)CC)cc1	-70.4*	x	x	x	5.9%	x
CC1=C(C(=O)N(C)C)CC(CC(=O)NC2CCCCC2)C(=O)N1CCCN1CCCC1=O (stereo not given)	0.9	x	-26.0%	x	x	x
COC(=O)c1c(NC(NC(C)=O)C(Cl)(Cl)Cl)sc2c1CCCC2 (stereo not given)	-74.5*	-22.9%	-9.3%[15.4 µM]	u	-3.7%	-1.4
c1ccc(Nc2nc(Nc3ccccc3)nc(N3CCNCC3)n2)cc1	-100.5*	12.1%	-25.4%	-9.5	1.3%	2.1
O=C(O)c1ccc(NC(=S)NC(=O)C(c2ccccc2)c2ccccc2)cc1	-27.6	u	u	11.4	2.2%	-3.3
COCCNC(=S)N(CCCN(C)C)Cc1cc2cc3c(cc2[nH]c1=O)OCCO3	-0.5	50.1µM*	u	16.2	0.0%	-1.2
CC(=O)N1CCN(C(=O)c2ccc(S(=O)(=O)Nc3cccc(C(F)(F)F)c3)cc2)CC1	7.3	u	10.7%[15.4 µM]	5.0	0.2%	-0.5
SMILES	RXFP1 antag	gsp antagonist	gsp ag	TRPV1 PAM	RXFP1 agonist	TRPV1 agonist
CCOC(=O)N1CCC(NC(=O)c2ccc3c(c2)N(Cc2ccc(Cl)cc2)C(=O)c2ccccc2S3(=O)=O)CC1	x	x	x	x	-1.4%	x
CSCC(=O)N1CCCC(CNC(=O)c2ccccc2Cl)C1 (stereo not given)	1.3	2.9%	u	-3.9	0.3%	0.3
CCCCSCCCNC(=O)Nc1cccc(OC)c1	-9.7	-15.2%	-7.9%	-8.3	0.0%	83.3*
CCCCCn1c(=O)[nH]c2cc(C(=O)NCCc3ccc(OC)c(OC)c3)ccc2c1=O	-20.6	18.1%	-0.7%	9.3	0.3%	-0.9
CCN(CC)c1ccc2c(-c3ccc(S(=O)(=O)O)cc3S(=O)(=O)[O-])c3ccc(=[N+](CC)CC)cc-3oc2c1	37.1	14.5%	60.2%[15.4 µM]	15.4	28.2µM*	-3.3
CCOC(=O)N1CCN(C(=O)CSCC(=O)Nc2nc(-c3cccs3)cs2)CC1	-5.5	u	-12.9%	u	-0.1%	-2.0
COc1ccc(C[C@@H](NS(=O)(=O)c2ccc(C(=O)O)cc2)C(=O)O)cc1	x	x	x	x	-0.4%	x
C/C(=N\N=C1/SC(CC(=O)O)C(=O)N1c1ccccc1)c1ccc(C)cc1 (stereo not given)	1.4	25.1µM*	-25.6%	3.6	-2.8%	1.5
C/C(=N\NC(=O)c1cc(C)oc1C)c1ccc2ccccc2c1	-9.4	-1.2%	-5.7%[15.4 µM]	-11.9	-2.5%	20.3
CCCCn1c(-c2nonc2N)nc2ccccc21	-6.4	u	2.2%	3.2	-4.9%	2.9
CCCCNC(=O)CSc1nnc(Cc2ccc(Cl)c(Cl)c2)c(=O)[nH]1	10.3	0.9%	0.4%	u	0.7%	2.5
Cc1ccc(C(CC(=O)NCC2(c3ccccc3)CCCC2)c2ccccc2)c(O)c1 (stereo not given)	-64.9*	x	x	x	2.4%	x
OC(CN1CCCCC1)Cn1c2ccc(Cl)cc2c2cc(Cl)ccc21 (stereo not given)	-61.8*	14.7%	-17.2%[15.4 µM]	-2.7	-0.6%	5.3
Cc1ccc(-c2noc(CN(C(=O)c3ccc(C(C)(C)C)cc3)C(C)C)n2)cc1	x	x	x	x	0.2%	x
Cn1cc(-c2cc3n(n2)CCC(=O)N3CCCC(=O)Nc2ccccc2F)c2ccccc21	-15.5	x	x	x	1.8%	x
CCCN1CCN(C(=O)c2cc3c(s2)-c2ccccc2OC3)CC1	x	11.8%	20.5%	-4.8	17.8µM*	1.7
COc1ccc(/C=c2\s/c(=C/C(=O)c3ccc(C)cc3)[nH]c2=O)c(OC)c1	-17.8	-1.2%	-2.1%[15.4 µM]	16.8	2.3%	27.8
COc1ccc(OCC(=O)N(Cc2sccc2C)C2CCS(=O)(=O)C2)cc1 (stereo not given)	33.9	3.9%	u	13.4	4.5%	2.1
